According to PubChem BioAssay AID1159580 (chemical genetic matrix, 2015):
Screen size: about 5,500 compounds; about 2,000 (36%) were called active. About 18% were inconclusive and are not listed. Cut-off read from the data, not from the text of the source: active = normalized growth mostly below about 0.91 (no sharp cut-off); inconclusive = no clear call, values can overlap the other calls; inactive = mostly above about 0.92. The list shows a part of the results.

Assay: chemical genetic growth profiling, strain panel (AID 1159580);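 note: tested at 20 µM; growth read once vehicle control cultures reached saturation at 30 °C; 1 = growth at the plate median or of vehicle wells; lower values mean less growth of the strain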
Conditions: growth OD

Measured: normalized growth

C=C[C@@]1(C)CC(=O)[C@@]2(O)[C@](C)(O1)[C@@H](OC(C)=O)[C@@H](O)C1C(C)(C)CC[C@H](O)[C@@]12C (some centres not stated)
inactive: S. cerevisiae deletion strains, locus YJR075W, strain HOC1, stronger effect = lower value 0.997 | S. cerevisiae deletion strains, locus YKL009W, strain mrt4, stronger effect = lower value 0.964 | S. cerevisiae deletion strains, locus YKL068W, stronger effect = lower value 0.992 | S. cerevisiae deletion strains, locus YKL085W, strain MDH1 (second series), stronger effect = lower value 0.966 | S. cerevisiae deletion strains, locus YKL085W, strain MDH1, stronger effect = lower value 0.966 | S. cerevisiae deletion strains, locus YKL160W, strain elf1, stronger effect = lower value 0.963 | S. cerevisiae deletion strains, locus YKL190W, strain CNB1, stronger effect = lower value 0.99 | S. cerevisiae deletion strains, locus YKR001C, strain vps1, stronger effect = lower value 0.984 | S. cerevisiae deletion strains, locus YKR026C, strain gcn3, stronger effect = lower value 0.997 | S. cerevisiae deletion strains, locus YKR091W, strain srl3, stronger effect = lower value 0.971 | S. cerevisiae deletion strains, locus YLL001W, strain dnm1, stronger effect = lower value 1.02 | S. cerevisiae deletion strains, locus YLL026W, stronger effect = lower value 0.964 | S. cerevisiae deletion strains, locus YLL041C, strain sdh2, stronger effect = lower value 0.969 | S. cerevisiae deletion strains, locus YLR027C, strain aat2, stronger effect = lower value 0.98 | S. cerevisiae deletion strains, locus YLR039C, strain RIC1, stronger effect = lower value 0.939 | S. cerevisiae deletion strains, locus YLR058C, strain SHM2, stronger effect = lower value 0.982 | S. cerevisiae deletion strains, locus YLR102C, strain apc9, stronger effect = lower value 0.974 | S. cerevisiae deletion strains, locus YLR113W, strain HOG1, stronger effect = lower value 0.955 | S. cerevisiae deletion strains, locus YLR221C, strain rsa3, stronger effect = lower value 1.03 | S. cerevisiae deletion strains, locus YLR258W, strain gsy2, stronger effect = lower value 0.965 | S. cerevisiae deletion strains, locus YLR262C, strain YPT6 (second series), stronger effect = lower value 0.968 | S. cerevisiae deletion strains, locus YLR262C, strain YPT6, stronger effect = lower value 0.894 | S. cerevisiae deletion strains, locus YLR268W, strain sec22, stronger effect = lower value 1.07 | S. cerevisiae deletion strains, locus YLR320W, strain mms22, stronger effect = lower value 1.01 | S. cerevisiae deletion strains, locus YLR330W, strain CHS5, stronger effect = lower value 0.989 | S. cerevisiae deletion strains, locus YLR342W, strain FKS1 (second series), stronger effect = lower value 0.987 | S. cerevisiae deletion strains, locus YLR342W, strain FKS1, stronger effect = lower value 0.991 | S. cerevisiae deletion strains, locus YLR357W, strain rsc2, stronger effect = lower value 0.987 | S. cerevisiae deletion strains, locus YLR370C, strain arc18, stronger effect = lower value 0.978 | S. cerevisiae deletion strains, locus YLR371W, strain rom2, stronger effect = lower value 0.968 | S. cerevisiae deletion strains, locus YLR384C, strain iki3, stronger effect = lower value 0.993 | S. cerevisiae deletion strains, locus YLR418C, strain cdc73, stronger effect = lower value 0.99 | S. cerevisiae deletion strains, locus YML016C, strain PPZ1, stronger effect = lower value 0.991 | S. cerevisiae deletion strains, locus YML032C, strain rad52, stronger effect = lower value 1.01 | S. cerevisiae deletion strains, locus YML120C, strain ndi1, stronger effect = lower value 0.989 | S. cerevisiae deletion strains, locus YML124C, strain tub3, stronger effect = lower value 0.983 | S. cerevisiae deletion strains, locus YMR058W, strain fet3, stronger effect = lower value 0.982 | S. cerevisiae deletion strains, locus YMR078C, strain ctf18, stronger effect = lower value 0.985 | S. cerevisiae deletion strains, locus YMR125W, strain sto1, stronger effect = lower value 0.974 | S. cerevisiae deletion strains, locus YMR129W, stronger effect = lower value 0.965 | S. cerevisiae deletion strains, locus YMR205C, strain PFK2, stronger effect = lower value 0.998 | S. cerevisiae deletion strains, locus YMR223W, strain ubp8, stronger effect = lower value 0.98 | S. cerevisiae deletion strains, locus YMR231W, strain pep5, stronger effect = lower value 0.992 | S. cerevisiae deletion strains, locus YMR263W, strain SAP30, stronger effect = lower value 0.992 | S. cerevisiae deletion strains, locus YMR307W, strain GAS1, stronger effect = lower value 1 | S. cerevisiae deletion strains, locus YNL067W, strain RPL9B, stronger effect = lower value 1.01 | S. cerevisiae deletion strains, locus YNL071W, strain lat1, stronger effect = lower value 0.988 | S. cerevisiae deletion strains, locus YNL128W, strain TEP1, stronger effect = lower value 0.965 | S. cerevisiae deletion strains, locus YNL153C, strain GIM3, stronger effect = lower value 1.01 | S. cerevisiae deletion strains, locus YNL183C, strain NPR1, stronger effect = lower value 0.933 | S. cerevisiae deletion strains, locus YNL209W, strain ssb2, stronger effect = lower value 0.992 | S. cerevisiae deletion strains, locus YNL233W, strain BNI4, stronger effect = lower value 1.01 | S. cerevisiae deletion strains, locus YNL248C, strain rpa49, stronger effect = lower value 0.919 | S. cerevisiae deletion strains, locus YNL250W, strain rad50, stronger effect = lower value 0.972 | S. cerevisiae deletion strains, locus YNL271C, strain bni1, stronger effect = lower value 0.987 | S. cerevisiae deletion strains, locus YNL298W, strain CLA4, stronger effect = lower value 0.959 | S. cerevisiae deletion strains, locus YNL307C, strain MCK1, stronger effect = lower value 0.996 | S. cerevisiae deletion strains, locus YNL322C, strain KRE1 (second series), stronger effect = lower value 0.939 | S. cerevisiae deletion strains, locus YNL322C, strain KRE1, stronger effect = lower value 0.994 | S. cerevisiae deletion strains, locus YNR049C, strain mso1, stronger effect = lower value 0.959 | S. cerevisiae deletion strains, locus YNR052C, strain pop2, stronger effect = lower value 0.984 | S. cerevisiae deletion strains, locus YOL006C, strain TOP1, stronger effect = lower value 0.997 | S. cerevisiae deletion strains, locus YOL012C, strain htz1 1.15 | S. cerevisiae deletion strains, locus YOL147C, strain pex11, stronger effect = lower value 0.999 | S. cerevisiae deletion strains, locus YOR001W, strain rrp6, stronger effect = lower value 1.03 | S. cerevisiae deletion strains, locus YOR061W, strain CKA2, stronger effect = lower value 0.972 | S. cerevisiae deletion strains, locus YOR069W, strain VPS5, stronger effect = lower value 0.993 | S. cerevisiae deletion strains, locus YOR070C, strain gyp1, stronger effect = lower value 0.986 | S. cerevisiae deletion strains, locus YOR080W, strain dia2, stronger effect = lower value 0.973 | S. cerevisiae deletion strains, locus YOR083W, strain WHI5, stronger effect = lower value 0.92 | S. cerevisiae deletion strains, locus YOR106W, strain vam3, stronger effect = lower value 0.919 | S. cerevisiae deletion strains, locus YOR136W, strain idh2, stronger effect = lower value 0.978 | S. cerevisiae deletion strains, locus YOR144C, strain elg1, stronger effect = lower value 0.991 | S. cerevisiae deletion strains, locus YOR184W, strain ser1, stronger effect = lower value 0.978 | S. cerevisiae deletion strains, locus YOR231W, strain MKK1, stronger effect = lower value 0.966 | S. cerevisiae deletion strains, locus YOR265W, strain rbl2, stronger effect = lower value 0.988 | S. cerevisiae deletion strains, locus YOR270C, strain vph1, stronger effect = lower value 0.94 | S. cerevisiae deletion strains, locus YOR290C, strain snf2, stronger effect = lower value 0.955 | S. cerevisiae deletion strains, locus YOR316C, strain cot1, stronger effect = lower value 0.984 | S. cerevisiae deletion strains, locus YPL051W, strain arl3, stronger effect = lower value 0.97 | S. cerevisiae deletion strains, locus YPL055C, strain LGE1, stronger effect = lower value 0.998 | S. cerevisiae deletion strains, locus YPL078C, strain atp4, stronger effect = lower value 0.955 | S. cerevisiae deletion strains, locus YPL106C, strain sse1, stronger effect = lower value 0.955 | S. cerevisiae deletion strains, locus YPL240C, strain hsp82, stronger effect = lower value 0.987 | S. cerevisiae deletion strains, locus YPL241C, strain CIN2, stronger effect = lower value 0.989 | S. cerevisiae deletion strains, locus YPL256C, strain CLN2, stronger effect = lower value 0.973 | S. cerevisiae deletion strains, locus YPR119W, strain clb2, stronger effect = lower value 0.978 | S. cerevisiae deletion strains, locus YPR141C, strain kar3, stronger effect = lower value 0.975 | S. cerevisiae deletion strains, locus YPR163C, strain tif3, stronger effect = lower value 0.993 | S. cerevisiae deletion strains, locus YPR167C, strain met16, stronger effect = lower value 0.986 | S. cerevisiae deletion strains, strain wtn01, stronger effect = lower value 0.997 | S. cerevisiae strains, strain wild type, stronger effect = lower value 0.984
